# Results filed as inconclusive are left out. Calls of active or inactive are those of the source.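 The calls were made as follows, unless noted: active = viability at or under a set limit in both replicates, limit being median viability minus 3 SD (cut at about 48% in these data, passing the limit was not always enough); inconclusive = at or under the limit in just one replicate; inactive = at or above the limit in both replicates.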
# Legend:
# [1] = Her2 expression decrease, cell viability multiplex – SKBR3 breast tumor cells, AlphaScreen, ATP viability, primary screen (AID 461;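 active = Her2 level under about 52% in both replicate screens, with viability over 70% of control, limit read from the data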;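 as to Her2 level: lower value means less Her2 protein in the cells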;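 as to viability: percent of carrier control wells set as 100% viability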); details: SKBR3 Her2 protein level, 18-24 h, measured here: SKBR3 viability, ATP luminescence, at 10 µM
# [2] = molecular target: Receptor tyrosine-protein kinase erbB-2 (Homo sapiens) (UniProt P04626); test: as above; details: 18-24 h, at 10 µM, stronger effect = lower value
# Chain of Receptor tyrosine-protein kinase erbB-2 (Homo sapiens) (P04626 whole entry, looked up): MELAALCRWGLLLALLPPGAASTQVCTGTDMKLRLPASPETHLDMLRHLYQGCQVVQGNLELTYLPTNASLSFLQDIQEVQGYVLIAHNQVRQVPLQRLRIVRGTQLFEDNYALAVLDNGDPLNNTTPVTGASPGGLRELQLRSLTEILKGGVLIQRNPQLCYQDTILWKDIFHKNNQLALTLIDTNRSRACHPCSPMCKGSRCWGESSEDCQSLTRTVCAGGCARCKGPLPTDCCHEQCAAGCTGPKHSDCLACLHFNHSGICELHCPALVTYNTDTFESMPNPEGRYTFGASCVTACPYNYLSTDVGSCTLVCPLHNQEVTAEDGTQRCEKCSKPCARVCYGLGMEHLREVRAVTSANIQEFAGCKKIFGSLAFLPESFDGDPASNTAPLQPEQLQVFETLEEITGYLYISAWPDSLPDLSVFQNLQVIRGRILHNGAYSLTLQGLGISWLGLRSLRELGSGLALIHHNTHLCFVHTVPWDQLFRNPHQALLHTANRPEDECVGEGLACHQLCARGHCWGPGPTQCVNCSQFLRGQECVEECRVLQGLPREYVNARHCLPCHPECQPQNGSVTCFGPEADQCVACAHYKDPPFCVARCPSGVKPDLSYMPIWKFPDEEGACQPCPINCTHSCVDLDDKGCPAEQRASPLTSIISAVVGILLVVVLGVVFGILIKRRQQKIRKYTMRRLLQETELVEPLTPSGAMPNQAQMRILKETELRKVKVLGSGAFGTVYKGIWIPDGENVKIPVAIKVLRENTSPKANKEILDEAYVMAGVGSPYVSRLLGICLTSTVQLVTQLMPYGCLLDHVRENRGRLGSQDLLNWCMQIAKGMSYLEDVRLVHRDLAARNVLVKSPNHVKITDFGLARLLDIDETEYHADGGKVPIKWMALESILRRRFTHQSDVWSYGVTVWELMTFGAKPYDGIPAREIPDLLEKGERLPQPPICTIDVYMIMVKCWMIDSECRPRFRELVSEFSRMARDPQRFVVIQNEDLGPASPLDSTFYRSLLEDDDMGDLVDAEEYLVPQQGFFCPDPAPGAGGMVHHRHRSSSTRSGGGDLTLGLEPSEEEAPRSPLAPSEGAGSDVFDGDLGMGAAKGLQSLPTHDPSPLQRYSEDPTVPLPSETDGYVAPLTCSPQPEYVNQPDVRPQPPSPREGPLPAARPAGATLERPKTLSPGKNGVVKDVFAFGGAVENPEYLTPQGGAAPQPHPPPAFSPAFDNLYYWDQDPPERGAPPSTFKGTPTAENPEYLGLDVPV
# [3] = reduced viability of SK-BR-3 breast cancer cells – cell-based, 24 h, human, pilot screen (AID 572;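 active = viability at or below 10% of carrier control in both of two separate runs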;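 also: compound exposure lasted between 18 and 24 h rather than exactly 24 h; 100% = carrier-treated control wells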); details: SK-BR-3 viability, CellTiter-Glo luminescence, at 10 µM, stronger effect = lower value
# [4] = HUVEC growth inhibition – cell-based, human, primary screen (AID 575;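 active = viability at or below 30% in both replicate assays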;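 also: 100% = median of untreated cell wells with 0.1% DMSO on each plate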); details: HUVEC proliferation, CellTiter-Glo luminescence, 72 h; at 10 µM; stronger effect = lower value
# [5] = H69AR cell proliferation blockers – human, duplicate replicates, primary screen (AID 580); details: H69AR lung tumor cells viability, ATP luminescence, 72 h; at 10 µM; stronger effect = lower value;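 also: 100% = mean luminescence of untreated wells and 0% = no signal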
# [6] = MRP1 drug-resistance reversers in H69AR cells – cell-based, doxorubicin co-treatment, pilot screen (AID 601;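 active = viability loss from added drug above about 55%, and viability with drug at most 40%, in both replicates, limit read from the data, passing the limit was not always enough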); details: CellTiter-Glo, 72 h, at 10 µM; for differential viability (reversal): stronger effect = higher value
# [7] = yeast transport mutant growth inhibition pilot in 384-well plates, post-Golgi transport modulator project (AID 636; in the data active = inhibition above about 31%); details: absorbance 615 nm, about 18 h, stronger effect = higher value
# [8] = growth suppression of yeast trafficking mutant, preliminary HTS, modulators of trafficking downstream of Golgi apparatus project, 1536-format plate, OD 615 nm (AID 637; in the data active = inhibition above about 30%); details: yeast transport mutant growth, absorbance 615 nm, 18 h; stronger effect = higher value
# [9] = S. cerevisiae growth inhibition in permissive medium (OD615), pilot counter-assay for S. cerevisiae lifespan shortening project, permissive growth control (AID 705;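 active = growth inhibition above 25% in both replicates, a cutoff set 3 SD above the mean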); details: OD615, 24 h, at 10 µM, stronger effect = higher value
# [10] = S. cerevisiae growth inhibition in restrictive medium, OD615, pilot screen, restrictive growth control, yeast lifespan reduction project (AID 706;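 active = growth inhibition above a set limit, 3 SD over mean compound inhibition, in both replicates, cut at about 43% in these data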;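 also: modified DeaD lifespan yeast strain shifted to restrictive glucose medium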); details: OD615, 48 h, at 10 µM, stronger effect = higher value
# [11] = doxorubicin toxicity protection in MRP-1 cells – H69AR cells, CellTiter-Glo, duplicate, MRP-1 activator project, pilot screen (AID 807;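 active = viability increase at or above a cutoff of the median across tested compounds plus 3 SD, cut at about 8.5% in these data, passing the limit was not always enough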;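 also: compound pretreatment 18-22 h then 72 h combined with doxorubicin; 0% = doxorubicin alone and 100% = vehicle without doxorubicin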); details: H69AR viability with doxorubicin, CellTiter-Glo luminescence; at 10 µM; stronger effect = higher value
# [12] = viability of HCT116 without oncogenic beta-catenin – human colon tumor cells, pilot screen (AID 823;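 active = cell viability at or below a set limit in both duplicate runs, the limit being the all-compound median minus 4 SD, cut at about 23% in these data, passing the limit was not always enough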;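 also: 0% = wells killed by 20 µM Hyamine and 100% = untreated DMSO cell wells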); details: HCT116 beta-catenin knockout viability, CellTiter-Glo, 60 h; at 10 µM; stronger effect = lower value
# [13] = viability of PTEN-null HCT116 cells – cell-based, HCT116 clonal line, CellTiter-Glo, pilot screen (AID 824;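 active = viability at or below 27.92% in each of two runs, the all-compound median minus 4 SD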;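 also: 0% = 20 µM Hyamine control and 100% = vehicle cell control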); details: HCT116 PTEN-deleted viability, 60 h, at 10 µM, stronger effect = lower value
# [14] = RAM pathway blockade in budding yeast – dse1pr::URA3 reporter, 5-FOA selection, pilot screen (AID 869;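 active = inhibition over a set limit, the all-compound mean plus 3 SD, in both replicate runs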;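 also: 0% = DMSO wells with no growth and 100% = 10 µM 1-NA-PP1 with full growth; RAM network block rescues cells from 5-FOA so hits raise OD615 growth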); details: S. cerevisiae dse1pr::URA3 5-FOA growth, OD615, 2 d; at 10 µM; stronger effect = higher value; strain carries analog-sensitive mutant Cbk1 kinase
# [15] = RAM signaling pathway blockade in yeast – S. cerevisiae, Pdr1DBD-CYC8 efflux-inhibited sensitized strain, primary screen (AID 1298;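 active = RAM network inhibition above 8.4% in each of two replicates, 3 SD over the compound average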;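 also: 0% = DMSO untreated cells without growth and 100% = 10 µM 1-NA-PP1 full growth; higher means more yeast growth rescued from 5-FOA killing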); details: S. cerevisiae cbk1-as DSE1-URA3 strain, 5-FOA growth OD615, 2 d; at 50 µM; stronger effect = higher value
# [16] = H69AR cells + 2 uM doxorubicin, measured here: viability with 2 uM doxorubicin, stronger effect = lower value
# [17] = H69AR cells, compound alone cytotoxicity
SMILES,viability [1],Her2 level [2],viability [3],viability [4],viability [5],differential viability (reversal) ([6]; H69AR cells + 2 uM doxorubicin),"viability [6, 16]","viability [6, 17]",inhibition [7],inhibition [8],growth inhibition [9],growth inhibition [10],viability increase [11],viability [12],viability [13],inhibition [14],RAM network inhibition [15]
COc1ccc(-n2c(Cc3cccn3C)nnc2SCC(=O)Nc2ccc(Cl)cc2)cc1,99%,58% (inactive),99% (inactive),46.6% (inactive),70.7% (inactive),-8.34% (inactive),79%,70.7%,-0.38% (inactive),2% (inactive),4.53% (inactive),8.94% (inactive),-6.37% (inactive),47.6% (inactive),51.3% (inactive),-0.125% (inactive),5.81% (inactive)
Cc1ccc(CNC(=O)C2CCCN(S(=O)(=O)c3cnc[nH]3)C2)cc1 (stereo not given),94%,110% (inactive),94% (inactive),94.5% (inactive),106% (inactive),13.9% (inactive),92.3%,106%,-2.13% (inactive),-3.61% (inactive),0.76% (inactive),6.6% (inactive),0.52% (inactive),109% (inactive),102% (inactive),0.415% (inactive),1.04% (inactive)
COc1ccc(CCNC(=O)c2cc3sc(Cl)cc3n2C)cc1OC,89.5%,94% (inactive),89.5% (inactive),98.3% (inactive),90.7% (inactive),-3.9% (inactive),94.6%,90.7%,-3.59% (inactive),-8% (inactive),-5.07% (inactive),12.9% (inactive),3.32% (inactive),65.2% (inactive),77.3% (inactive),0.605% (inactive),1.25% (inactive)
CCOc1ccccc1C1C(C(=O)Nc2ccc(OC)cc2)=C(C)Nc2nc(CCCO)nn21 (stereo not given),87.5%,89.5% (inactive),87.5% (inactive),84.4% (inactive),91.3% (inactive),8.7% (inactive),82.6%,91.3%,-0.4% (inactive),-2.17% (inactive),-9.82% (inactive),-7.01% (inactive),-0.17% (inactive),109% (inactive),98.7% (inactive),0.865% (inactive),1.36% (inactive)
CN(CCNS(=O)(=O)c1ccc2c(c1)oc(=O)n2C)Cc1ccccc1,86%,99% (inactive),86% (inactive),90.7% (inactive),98.1% (inactive),10.2% (inactive),87.9%,98.1%,-2.95% (inactive),-2.33% (inactive),-2.83% (inactive),5.57% (inactive),-1.52% (inactive),97.5% (inactive),90.2% (inactive),2.44% (inactive),4.66% (inactive)
